In PubChem BioAssay:
Activity calls are given as the source filed them.

Legend:
[1] = small molecules captured by biotinylated probe aFSTL3 – biochemical, small-molecule microarray, fluorescence 635/667, stem cell growth factor project, primary screen (AID 1064); conditions: higher = more signal;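 note: measures binding of the biotinylated anti-FSTL3 antibody to printed compounds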
[2] = binders from COS7 lysate, DM2A8 probe, primary screen, torsin A project, cell lysate, small-molecule microarray, fluorescence 635/667 (AID 1065); conditions: higher = more signal, COS7 lysate expressing mutant human TOR1A
[3] = small molecules captured by biotinylated probe aFGF2 – biochemical, small-molecule microarray, fluorescence 635/667, stem cell growth factor project, primary screen (AID 1067); conditions: higher = more signal;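 note: measures binding of biotinylated aFGF2 protein to printed compounds on slides; z-score merges feature fluorescence and signal-to-noise across triplicate slides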
[4] = small molecules captured by biotinylated probe aFGF10 – biochemical, small-molecule microarray, fluorescence 635/667, stem cell growth factor project, primary screen (AID 1071); conditions: higher = more signal;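 note: score merges 667 nm spot intensity and signal to noise from triplicate slides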
[5] = target: Neurogenic locus notch homolog protein 2 (Homo sapiens) (UniProt Q04721); assay: small molecules binding Notch2 protein – biochemical, small-molecule microarray, 635 nm fluorescence, stem cell growth factors, primary screen (AID 1073); conditions: higher = more signal
[6] = target: Pro-neuregulin-1, membrane-bound isoform (Homo sapiens) (UniProt Q02297); assay: small molecules binding neuregulin-1 protein – biochemical, small-molecule microarray, fluorescence 635/667, psychiatric disease protein project, primary screen (AID 1075); conditions: NRG1 binding, 635 nm fluorescence, higher = more signal;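 note: score combines 667 nm spot fluorescence with signal to noise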
[7] = test system: Neuregulin-1 EGF-like domain; assay: small molecules binding NRG1 EGF domain – biochemical, small-molecule microarray, 635 nm fluorescence, primary screen (AID 1081); conditions: higher = more signal;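 note: binding of the protein to compounds printed on small-molecule microarray slides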
[8] = FRG1 expression reporter modulators in myotubes – cell-based, C2C12 myotubes, firefly/Renilla luciferase, luminescence, FRG1 inhibition for FSHD, primary screen (AID 1084); conditions: FRG1 promoter luciferase, higher = more signal, called active from +8 up or from −8 down
[9] = small molecules captured by biotinylated probe aFST – biochemical, small-molecule microarray, fluorescence 635/667, stem cell growth factor project, primary screen (AID 1086); conditions: higher = more signal;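 note: score merges 667 nm fluorescence with signal-to-noise of each printed compound spot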
[10] = binders of probe aHhip on microarray, primary screen, stem cell growth factor project, biochemical, small-molecule microarray, fluorescence 635/667 (AID 1087); conditions: higher = more signal;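 note: score merges spot fluorescence at 667nm with spot signal to noise ratio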
[11] = test system: PRMT1 (protein arginine N-methyltransferase 1); assay: small molecules binding arginine methyltransferase PRMT1 – biochemical, small-molecule microarray, 635 nm fluorescence, primary screen (AID 1088); conditions: higher = more signal;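 note: binding of Prmt1 protein to compounds spotted on small-molecule microarray slides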
[12] = growth effects on S. cerevisiae YJM789 – YJM789 clinical isolate, OD600, 24 h, basal, primary screen (AID 1089); conditions: higher = more signal, called active from +8 up or from −8 down;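 note: growth of clinical yeast isolate S. cerevisiae YJM 789 seeded 1000 cells per well; test concentration not given here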
[13] = S. pombe growth modifiers, basal conditions – strain 972, OD600, 24 h, no modulator, primary screen (AID 1090);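 note: basal condition with compound alone and no growth modifier present; test concentration not given here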; conditions: S. pombe 972 growth, higher = more signal, called active from +8 up or from −8 down
[14] = budding yeast growth modifiers under rapamycin – strain BY4716, OD600, 96 h, primary screen (AID 1091); note: test concentration not given here; conditions: S. cerevisiae BY4716 + rapamycin, higher = more signal, called active from +8 up or from −8 down
[15] = target: Torsin-1A-interacting protein 2 (Homo sapiens) (UniProt Q8NFQ8); assay: small molecules binding lysate-expressed LULL1 – cell lysate, human LULL1 lysate, 635/667 nm fluorescence, primary screen (AID 1092); conditions: small-molecule microarray, hLULL1 lysate binding, 635 nm fluorescence; higher = more signal;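 note: probe is lysate of COS7 cells overexpressing human LULL1; score merges per-feature 667 nm fluorescence with signal-to-noise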
[16] = optical density change of DRC41 E. coli – strain DRC41, OD650, 24 h, E. coli filamentation project, primary screen (AID 1093);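 note: MC1000 strain lacking acrAB efflux and sulA so SOS filamentation is blocked; test concentration not given here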; conditions: E. coli DRC41 growth, higher = more signal, called active from +8 up or from −8 down
[17] = probe aLefty2 binding to arrayed compounds – biochemical, biotinylated probe, 635/667 nm fluorescence, primary screen (AID 1094); conditions: small-molecule microarray, higher = more signal;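 note: score merges spot fluorescence near 667 nm with spot signal-to-noise ratio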
[18] = test system: Noggin (protein binding on small-molecule microarray); assay: small molecules binding Noggin protein – biochemical, 635/667 nm fluorescence, primary screen (AID 1095); conditions: 635 nm fluorescence, higher = more signal;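 note: score merges 667 nm feature fluorescence with signal to noise over triplicate slides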
[19] = target: Neurogenic locus notch homolog protein 3 (Homo sapiens) (UniProt Q9UM47); assay: small molecules binding NOTCH3 protein – biochemical, 635/667 nm fluorescence, primary screen (AID 1096); conditions: small-molecule microarray, 635 nm fluorescence, higher = more signal
[20] = probe aEGFR binding to arrayed compounds – biochemical, biotinylated probe, 635/667 nm fluorescence, primary screen (AID 1097); conditions: small-molecule microarray, higher = more signal;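 note: probe is a biotinylated anti-EGFR antibody binding compounds printed on slides; score combines fluorescence near 667 nm and signal to noise of each spot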

Chain of Pro-neuregulin-1, membrane-bound isoform (Homo sapiens) (Q02297 whole entry, looked up, the tested form may be a part, canonical isoform): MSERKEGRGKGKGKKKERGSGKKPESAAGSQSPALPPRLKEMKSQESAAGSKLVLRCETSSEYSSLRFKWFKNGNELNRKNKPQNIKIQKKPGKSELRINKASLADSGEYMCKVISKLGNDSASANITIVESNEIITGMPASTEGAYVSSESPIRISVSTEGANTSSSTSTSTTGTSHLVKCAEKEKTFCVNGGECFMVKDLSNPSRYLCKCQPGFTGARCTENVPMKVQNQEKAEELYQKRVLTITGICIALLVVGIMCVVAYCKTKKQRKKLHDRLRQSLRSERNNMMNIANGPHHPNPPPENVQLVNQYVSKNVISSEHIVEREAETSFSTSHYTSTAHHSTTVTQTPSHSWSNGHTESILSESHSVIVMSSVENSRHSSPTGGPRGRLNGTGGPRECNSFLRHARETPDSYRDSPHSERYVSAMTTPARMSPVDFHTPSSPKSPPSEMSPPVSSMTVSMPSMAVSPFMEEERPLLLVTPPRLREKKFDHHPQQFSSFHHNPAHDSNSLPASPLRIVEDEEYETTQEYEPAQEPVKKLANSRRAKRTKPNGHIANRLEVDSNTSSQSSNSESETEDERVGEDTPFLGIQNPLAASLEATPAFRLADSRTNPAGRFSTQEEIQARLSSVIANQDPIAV
Chain of Neurogenic locus notch homolog protein 2 (Homo sapiens) (Q04721 whole entry, looked up, canonical isoform): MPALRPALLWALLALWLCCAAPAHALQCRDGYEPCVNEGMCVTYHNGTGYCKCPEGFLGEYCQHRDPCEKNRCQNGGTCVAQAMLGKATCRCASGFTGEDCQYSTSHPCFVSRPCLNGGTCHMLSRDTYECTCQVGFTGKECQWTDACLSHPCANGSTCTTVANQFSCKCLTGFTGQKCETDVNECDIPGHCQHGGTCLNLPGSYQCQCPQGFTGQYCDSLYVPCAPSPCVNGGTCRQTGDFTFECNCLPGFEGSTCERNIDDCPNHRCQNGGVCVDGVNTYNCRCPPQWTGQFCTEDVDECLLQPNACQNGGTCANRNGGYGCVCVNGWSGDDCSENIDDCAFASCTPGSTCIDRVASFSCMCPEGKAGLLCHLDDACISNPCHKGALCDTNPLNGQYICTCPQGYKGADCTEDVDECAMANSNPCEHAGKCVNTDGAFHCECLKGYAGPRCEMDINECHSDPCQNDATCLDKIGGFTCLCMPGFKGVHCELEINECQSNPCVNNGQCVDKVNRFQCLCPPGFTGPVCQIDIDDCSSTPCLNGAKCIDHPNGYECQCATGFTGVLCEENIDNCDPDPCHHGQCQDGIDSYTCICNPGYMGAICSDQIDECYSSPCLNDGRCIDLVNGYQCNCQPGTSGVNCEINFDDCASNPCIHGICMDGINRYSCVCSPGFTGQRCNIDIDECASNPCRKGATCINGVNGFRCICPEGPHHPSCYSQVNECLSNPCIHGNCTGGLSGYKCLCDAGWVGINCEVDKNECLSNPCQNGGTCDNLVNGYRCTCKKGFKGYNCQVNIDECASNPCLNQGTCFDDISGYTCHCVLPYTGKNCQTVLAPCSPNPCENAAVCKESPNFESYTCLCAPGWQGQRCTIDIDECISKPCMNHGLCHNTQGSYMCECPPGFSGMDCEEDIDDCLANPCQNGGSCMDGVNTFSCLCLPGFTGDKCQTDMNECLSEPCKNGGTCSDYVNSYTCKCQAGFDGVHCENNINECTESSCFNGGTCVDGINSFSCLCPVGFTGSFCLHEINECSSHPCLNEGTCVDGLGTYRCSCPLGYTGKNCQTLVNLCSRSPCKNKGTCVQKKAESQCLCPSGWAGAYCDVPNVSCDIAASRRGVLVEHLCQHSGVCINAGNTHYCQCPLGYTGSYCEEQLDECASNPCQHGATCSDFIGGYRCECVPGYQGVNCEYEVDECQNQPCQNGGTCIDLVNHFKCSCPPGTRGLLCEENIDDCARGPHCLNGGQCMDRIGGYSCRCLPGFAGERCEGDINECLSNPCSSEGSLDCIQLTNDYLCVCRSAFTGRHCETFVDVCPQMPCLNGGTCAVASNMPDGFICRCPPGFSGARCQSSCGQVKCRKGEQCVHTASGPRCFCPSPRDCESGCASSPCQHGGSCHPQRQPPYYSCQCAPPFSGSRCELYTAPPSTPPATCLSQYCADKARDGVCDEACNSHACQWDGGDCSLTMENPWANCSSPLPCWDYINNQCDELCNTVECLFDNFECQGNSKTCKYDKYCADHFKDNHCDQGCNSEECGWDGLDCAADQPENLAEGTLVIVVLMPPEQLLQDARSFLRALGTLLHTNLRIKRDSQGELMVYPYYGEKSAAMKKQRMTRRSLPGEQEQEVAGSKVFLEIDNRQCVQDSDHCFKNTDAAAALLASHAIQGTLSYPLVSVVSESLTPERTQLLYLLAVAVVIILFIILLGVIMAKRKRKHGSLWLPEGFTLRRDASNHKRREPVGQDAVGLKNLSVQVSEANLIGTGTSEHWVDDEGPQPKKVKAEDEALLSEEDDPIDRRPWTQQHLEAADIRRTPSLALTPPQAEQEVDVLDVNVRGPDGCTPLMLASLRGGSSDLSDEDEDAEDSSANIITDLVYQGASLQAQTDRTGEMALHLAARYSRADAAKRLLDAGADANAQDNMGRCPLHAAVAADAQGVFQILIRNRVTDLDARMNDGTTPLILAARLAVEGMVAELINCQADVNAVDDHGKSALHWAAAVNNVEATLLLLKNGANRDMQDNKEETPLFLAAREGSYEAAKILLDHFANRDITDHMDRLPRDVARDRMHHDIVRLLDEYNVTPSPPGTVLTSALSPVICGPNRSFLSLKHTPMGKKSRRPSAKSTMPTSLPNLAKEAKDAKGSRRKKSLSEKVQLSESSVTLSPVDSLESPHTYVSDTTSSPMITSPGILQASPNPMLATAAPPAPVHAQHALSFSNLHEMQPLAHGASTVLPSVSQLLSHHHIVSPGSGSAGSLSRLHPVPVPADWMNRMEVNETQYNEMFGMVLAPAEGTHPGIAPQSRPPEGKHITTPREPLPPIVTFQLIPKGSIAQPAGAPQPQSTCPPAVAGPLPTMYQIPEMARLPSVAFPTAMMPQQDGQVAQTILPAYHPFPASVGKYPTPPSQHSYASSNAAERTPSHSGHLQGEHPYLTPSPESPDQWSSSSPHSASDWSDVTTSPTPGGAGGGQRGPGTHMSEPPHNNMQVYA
Chain of Torsin-1A-interacting protein 2 (Homo sapiens) (Q8NFQ8 whole entry, looked up): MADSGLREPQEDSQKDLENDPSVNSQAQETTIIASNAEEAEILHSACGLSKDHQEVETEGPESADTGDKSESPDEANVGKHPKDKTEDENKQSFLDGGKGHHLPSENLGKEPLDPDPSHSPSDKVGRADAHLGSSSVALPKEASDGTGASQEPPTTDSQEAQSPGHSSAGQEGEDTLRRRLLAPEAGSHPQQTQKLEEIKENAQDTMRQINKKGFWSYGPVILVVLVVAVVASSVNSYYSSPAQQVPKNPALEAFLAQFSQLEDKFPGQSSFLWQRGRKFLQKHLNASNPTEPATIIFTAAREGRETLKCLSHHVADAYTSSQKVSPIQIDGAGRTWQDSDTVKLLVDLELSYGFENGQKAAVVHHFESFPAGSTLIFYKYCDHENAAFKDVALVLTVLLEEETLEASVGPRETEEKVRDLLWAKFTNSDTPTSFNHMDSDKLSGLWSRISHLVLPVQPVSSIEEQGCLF

Structure (SMILES)	composite z-score [1]	composite z-score [2]	composite z-score [3]	composite z-score [4]	composite z-score [5]	composite z-score [6]	composite z-score [7]	z-score [8]	composite z-score [9]	composite z-score [10]	composite z-score [11]	z-score [12]	z-score [13]	z-score [14]	composite z-score [15]	z-score [16]	composite z-score [17]	composite z-score [18]	composite z-score [19]	composite z-score [20]
[N-]=[N+]=Nc1ccccc1C[C@]1(C(N)=O)N=C(c2ccc(OCCCO)cc2)O[C@H]1c1ccccc1N=[N+]=[N-]	0.12	0.902	0.0598	1.05	1.23	1.42	1.21	-1.08 (inactive)	0.359	-0.0237	1.55	-0.376 (inactive)	-1.28 (inactive)	-0.686 (inactive)	2.89	-0.436 (inactive)	0.546	-0.306	0.877	0.701
NC(=O)NCC#Cc1ccc2c(c1)[C@]1(C(=O)N2)[C@H](C(=O)O)[C@H]2C(=O)O[C@H](c3ccccc3)[C@H](c3ccccc3)N2[C@@H]1c1ccc(OCCO)cc1	0.131	0.35	-0.139	0.0382	0.247	0.881	0.851	-0.359 (inactive)	0.718	-0.0994	1.1	0.33 (inactive)	0.459 (inactive)	-0.524 (inactive)	1.37	0.8 (inactive)	-0.199	0.205	0.1	-0.181
COc1ccc(-c2nc(-c3ccccc3)c3c(c2C)CO[Si]3(C(C)C)C(C)C)cn1	-0.367	0.0662	-0.087	0.296	0.296	-0.199	-0.196	0.702 (inactive)	-0.0377	0.176	0.569	-0.195 (inactive)	-0.391 (inactive)	-0.0892 (inactive)	0.498	-1.5 (inactive)	-0.162	1.09	0.0188	0.0361
N#Cc1ccc(NN2C(C(O)c3ccc(F)cc3)C=CC3C(=O)N(c4ccccc4)C(=O)C32)cc1 (stereo not given)	-0.28	-0.17	0.183	-0.0175	0.47	1.4	1.07	0.0158 (inactive)	0.87	-0.353	1.24	0.537 (inactive)	2.45 (inactive)	2.57 (inactive)	3.21	-0.538 (inactive)	-0.0477	-0.868	0.443	-0.257
COc1ccc([Si](C)(C)[C@@H]2[C@@H](CC(=O)N(CCO)Cc3ccccc3)O[C@]3(C(=O)N(Cc4cccc(N5C(=O)c6cccc7cccc5c67)c4)c4ccccc43)[C@H]2C)cc1	-0.143	0.167	-0.105	0.409	-0.127	0.442	0.763	-1.05 (inactive)	0.116	-0.0193	0.737	0.121 (inactive)	-0.534 (inactive)	2.09 (inactive)	0.36	2.11 (inactive)	-0.259	1.33	0.455	-0.115
COC(=O)[C@@]1(Cc2ccccc2)[C@H]2c3cc(C(=O)N(C)C)n(CCN4CNCC4=O)c3C[C@H]2CN1C(=O)c1ccccc1	1.13	1.89	0.539	0.307	-0.0763	1.71	1.22	0.37 (inactive)	2	0.478	0.304	0.258 (inactive)	0.707 (inactive)	0.1 (inactive)	1.42	-0.0469 (inactive)	0.96	-0.652	0.0743	0.385
COc1ccc(CCNC(=O)[C@@H]2c3ccccc3C(=O)N(Cc3cc(C(F)(F)F)cc(C(F)(F)F)c3)[C@H]2c2ccc(CO)cc2)cc1	0.0967	-0.138	-0.123	-0.0803	-0.181	0.568	0.993	-0.188 (inactive)	-0.135	-0.236	1.41	0.279 (inactive)	-0.381 (inactive)	0.848 (inactive)	2.16	-0.0332 (inactive)	-0.237	1.07	0.365	-0.167
COc1ccc([Si](C)(C)[C@@H]2[C@@H](CC(=O)N3Cc4ccccc4C[C@H]3CO)O[C@]3(C(=O)N(Cc4cccc(N5C(=O)c6cccc7cccc5c67)c4)c4ccccc43)[C@H]2C)cc1	-0.345	0.822	-0.0111	0.659	0.973	0.828	1.04	-1.51 (inactive)	0.593	0.0505	1.56	-0.258 (inactive)	0.93 (inactive)	2.43 (inactive)	1.6	-0.342 (inactive)	-0.0144	1.08	1.09	0.0276
COc1ccc(NC(=O)O[C@H]2[C@H](OC(=O)Nc3ccccc3)[C@H](OC(=O)Nc3ccccc3)[C@@H](OC)O[C@@H]2CO)cc1	0.474	1	0.338	1.19	1.15	1.61	1.25	-0.742 (inactive)	0.803	0.281	1.55	0.855 (inactive)	0.887 (inactive)	3.25 (inactive)	2.66	-0.873 (inactive)	0.31	0.691	0.989	0.644
CN1C(=O)C2C=CC(C(O)COCc3ccccc3)N(N(c3ccccc3)c3ccccc3)C2C1=O (stereo not given)	0.0199	-0.177	0.0472	0.631	1.55	1.29	1.03	0.0958 (inactive)	1.1	-0.0563	0.482	0.298 (inactive)	-1.86 (inactive)	0.544 (inactive)	2.11	-0.0181 (inactive)	0.388	-0.419	0.894	0.726
